Screens deposited in PubChem BioAssay by Buhrlage Lab, Dana-Farber Cancer Institute and Novartis Institutes for BioMedical Research (Cambridge, Mass).
USP8 block = human USP8 deubiquitinase inhibition. inhibition, % at 20 µM. P40818. AID 1645853. 47,000 compounds, 4.2% hits. purified USP8, Ub-rhodamine cleavage fluorescence, 30 min
USP28 inh = human USP28 deubiquitinase inhibition | AID 1645857 | inhibition, % at 25 µM | purified USP28, Ub-rhodamine cleavage fluorescence, 30 min | Q96RU2 | 47,000 compounds, 3% hits
USP30 inh = inhibitors of human USP30 deubiquitinase; Q70CQ3; purified USP30, Ub-rhodamine cleavage fluorescence; inhibition, % at 25 µM; 47,000 compounds, 5.3% hits; AID 1645860
Target sequence (Q70CQ3 whole entry, looked up): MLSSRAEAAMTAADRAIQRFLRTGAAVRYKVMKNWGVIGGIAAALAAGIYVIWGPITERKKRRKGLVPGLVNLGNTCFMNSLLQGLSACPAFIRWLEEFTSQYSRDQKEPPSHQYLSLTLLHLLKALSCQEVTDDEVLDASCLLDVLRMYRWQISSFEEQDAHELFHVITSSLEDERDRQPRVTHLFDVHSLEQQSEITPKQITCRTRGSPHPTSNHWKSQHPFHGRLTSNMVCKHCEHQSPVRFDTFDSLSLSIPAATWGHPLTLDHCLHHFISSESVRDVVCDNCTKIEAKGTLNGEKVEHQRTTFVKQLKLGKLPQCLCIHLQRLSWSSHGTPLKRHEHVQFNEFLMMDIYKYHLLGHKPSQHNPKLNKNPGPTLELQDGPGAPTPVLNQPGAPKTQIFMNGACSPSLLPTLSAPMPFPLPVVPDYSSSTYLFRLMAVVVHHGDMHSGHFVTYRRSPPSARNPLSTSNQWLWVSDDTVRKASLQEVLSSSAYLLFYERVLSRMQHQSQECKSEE
USP17 inh = human USP17-like deubiquitinase inhibition; 47,000 compounds, 6.5% hits; A8MUK1; AID 1645855; inhibition, % at 50 µM; purified USP17, Ub-rhodamine cleavage fluorescence, 3 h
Active calls of the source: *; i = inactive; . = no result given. Sampled rows, rich in hits. Any-hit rate of the full collection: about 14%. No stated cut-off is given here; in the data, active means inhibition above about 30%; inactive means the rest.

SMILES	USP8 block	USP28 inh	USP30 inh	USP17 inh
CC(C)(C(N)=O)N1CCN(c2cccc(C(F)(F)F)c2)CC1	-4	-5	3	.
CCOc1ccccc1NC(=O)CNc1cc(C(F)(F)F)ccc1N1CCOCC1	26	17	33*	17
Cc1cnc(C(=O)N2CCCCC2c2nc(C)c3c(n2)N(CC(C)C)C(=O)CC3)cn1 (stereo not given)	15	9	11	10
Oc1cc(O)cc(/C=C/c2ccc(O)c(O)c2)c1	1	49*	31*	40*
O=C(CCCc1ccccc1)Nc1nnc(C2CC(=O)N(c3ccccc3)C2)s1 (stereo not given)	-1	.	.	41*
O=C(Nc1ccccc1N1CCOCC1)C1Cc2ccccc2CN1S(=O)(=O)c1ccccc1F (stereo not given)	31*	-6	-35	20
Cc1cccc(C2=NC3(CCN(Cc4ccccc4F)CC3)NC2=O)c1	-158	0	-14	-37
Cc1nc2sccn2c(=O)c1NC(=O)COc1ccc(C(C)C)cc1	-20	-5	-7	-11
CN(Cc1cccs1)C(=O)C1CCCN1C1=NS(=O)(=O)c2ccccc21 (stereo not given)	9	9	16	11
CC(=O)N1CCOc2cc(S(=O)(=O)N3CCCC3c3cc(C(C)C)on3)ccc21 (stereo not given)	5	40*	14	0
COc1ccc(-c2c(C(=O)O)sc3c2NC(=O)CC3c2ccccc2)cc1 (stereo not given)	-2	8	3	0
CCCCNC(=O)c1cccc(Nc2cc(C)nc3nc(-c4cccnc4)nn23)c1	0	-2	38*	32*
COc1ccc(C2CC(=O)Nc3n[nH]c(-c4ccccc4)c32)c(OC)c1 (stereo not given)	-25	10	44*	41*
O=C(Nc1ccc(Sc2ccc(F)cc2)cc1)c1cccc(C(F)(F)F)c1	22	24	40*	17
c1cnc(-c2nc(-c3ccc(-c4csc(C5CC5)n4)cc3)no2)cn1	-16	-55	-245	-68
O=C(CCCCCn1c(=O)[nH]c2ccccc2c1=O)NCc1ccccc1Cl	28	19	48*	25
Cc1nc2sc3c(NCC(C)C)ncnc3c2c2c1COC(C)(C)C2	-5	13	18	43*
CC1CC(=O)Nc2cc(S(=O)(=O)N3CCc4ccccc43)ccc2S1 (stereo not given)	-3	0	-38	21
O=C(c1cc(-c2cccnc2)n(-c2ccc(F)cc2)n1)N1CCC2(CC1)OCCO2	2	-16	-22	-15
O=C(Nc1ccc(Cl)cc1)C1CCCN(c2ncccn2)C1 (stereo not given)	33*	10	15	10
O=C1COc2ccc(-c3cc4n(c3)CCc3cc5c(cc3-4)OCO5)cc2N1	43*	8	-47	18
N#Cc1c(N2CCOCC2)nc(N)c2c(N)nc3c(c12)CC(c1ccccc1)O3 (stereo not given)	-14	-57	-222	-51
COc1ccc(/C=C/C(=O)Nc2ccccc2C#N)cc1	5	.	.	68*
CCN1C[C@H]2CCN(C(=O)C3CCC3)CC[C@H]2S1(=O)=O	10	2	16	7
CN1CCCC(OC(=O)c2cccc(Cl)c2)C1 (stereo not given)	19	5	24	15
SMILES	USP8 block	USP28 inh	USP30 inh	USP17 inh
Cc1sc(NC(=O)CN(C)C2CCCCC2)nc1-c1ccc2c(c1)CCN2C(=O)c1ccccc1F	38*	9	-38	16
Cc1cccc(-c2nnc(C3(c4ccc(F)cc4)CCOCC3)o2)c1	-5	0	0	0
CC(=O)N(Cc1nn(C)c2c1CN(S(C)(=O)=O)CC2)c1ccccc1	-2	-8	1	-3
O=c1[nH]c2ccccc2n1CCCOc1ccc(Cl)cc1	5	40*	6	7
CC(=O)N1C[C@@H]2C[C@@]3(C)[C@H](CCCC[C@@H]13)N2S(=O)(=O)c1cccnc1	-1	-6	-3	0
Cc1ccc(NC(=O)c2cn(C)nc2S(=O)(=O)N2CCCCC2)cc1	0	2	-11	3
O=C1NCc2ccccc2CC12CCN(Cc1cccc3ccccc13)C2 (stereo not given)	6	20	32*	10
Cc1ccc(C2CC(=O)Nc3c2c(C)nn3-c2ccc3nnc(C)n3n2)cc1 (stereo not given)	4	21	35*	4
O=C(O)C1=CC(/C=C/c2ccccc2)n2ncc(C(=O)Nc3ccc(F)cc3)c2N1 (stereo not given)	41*	7	-27	13
Fc1ccc(-c2nc(C3CC3)ncc2-c2nnnn2-c2ccccc2)cc1F	23	17	30*	15
Cn1cccc1C(=O)N1CCn2nc(-c3ccc4ccccc4c3)cc2C1	17	9	12	11
CSc1ncccc1C(=O)Nc1ccnn1Cc1ccccc1	-11	-9	-8	-12
CCCN1CCN(S(=O)(=O)c2cc3n(c2)CCCNC3=O)CC1	0	.	.	-25
COc1ccc(S(=O)(=O)N2CCC3(CC2)OC(=O)Nc2ccccc23)cc1	39*	7	19	64*
O=c1[nH]c(C2CCN(S(=O)(=O)c3ccc(S(=O)(=O)NC4CC4)cc3)CC2)nc2c1nnn2Cc1ccc(F)cc1	-1	21	42*	.
COc1ccccc1-c1nc(-c2cn(-c3cccc(Cl)c3)nn2)no1	96*	20	46*	-18
CCCCOc1cccc(C(=O)Nc2ccc(OCC)c3ncccc23)c1	83*	18	1	47*
CO/C1=C\C(C)=C/[C@@H](C)[C@@H](O)[C@@H](C)C/C(C)=C/C=C/[C@H](OC)[C@@H]([C@@H](C)[C@@H](O)[C@H](C)[C@@]2(O)C[C@@H](OC(=O)/C=C/C(N)=O)[C@H](C)[C@@H](C(C)C)O2)OC1=O	3	23	-2	56*
Cn1nnc2c(NCc3ccc4c(c3)OCO4)ncnc21	2	-3	4	-3
COc1ccc(NC(=O)Cn2cnc3scc(-c4ccc(OC)cc4)c3c2=O)cc1	-13	1	-63	45*
CN(C)c1ccc(-c2noc(C(=O)NCc3ccncc3)n2)cc1	13	26	31*	10
Cn1cc(-c2cnc(N3CCCC3)nc2)cc1C(=O)N1CCN(c2ccncc2)CC1	-246	-238	i	-157
O=C(c1cccc(F)c1)N1CCC(Nc2cccnc2)C1 (stereo not given)	25	-148	i	-90
Cc1c(OCC(=O)NCc2ccccc2Cl)ccc2c3c(c(=O)oc12)CCC3	52*	2	9	19
CCCOC(=O)c1ccc(NC(=O)c2cccc(S(=O)(=O)N(C)c3ccc(OC)cc3)c2)cc1	0	3	-22	-2
CCc1nccn1Cc1noc(-c2ccc3c(c2)OCO3)n1	18	48*	25	18
CN(C)c1cccc(C(=O)N2CCc3c([nH]c4ccccc34)C2c2cccnc2)c1 (stereo not given)	3	3	-19	-1
CCn1c(=O)c(-c2ccc(C(=O)Nc3ccccc3F)cc2)nc2cccnc21	0	7	10	48*
CNC(=O)CN1CCC2(CC1)CC(C(=O)N1CCOCC1)c1ccccc12 (stereo not given)	-55	4	20	-6
O=C(O)c1nccnc1C(=O)N1CCc2ccccc2C1	91*	46*	8	78*
